Experimental data: the supplement of paper PMC10849652
Targets with a hit are over-represented here; the source holds about 7,900 in all. About 0.6% of all pairs of compound and target were hits. Unmarked numbers belong to inactive results.

What was measured:
Assay in all cases: log2 fold change, soluble protein after heating vs DMSO (PISA); higher = thermal stabilisation; K562 cells, 10 uM, 30 min; active = over 0.2 and 3.5 SD of the protein, either way, in both replicates (recomputed)
[1] = compound: COC1=CC=C(C=C1)CN2C=CC3=C2C=C(C=C3)C(=O)NO
Outline: (§1)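 K562 cells (2×10^6 cells/mL) were treated with 10 μM compound for 30 min, and aliquots were heated for 3 min over 48°C-58°C. Pooled aliquots were extracted in PBS with 0.5% NP-40 at 4°C, and the supernatant after 21,000xg for 90 min was measured by TMTpro 16plex LC-MS/MS with channel sums equalised. Reported thermal stability, relative to control samples and from duplicates, is a log2 fold change.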

filanesib = compound: CON(C)C(=O)N1N=C(c2cc(F)ccc2F)S[C@@]1(CCCN)c1ccccc1 [filanesib]
Outline: as §1

zotarolimus = compound: CO[C@H]1C[C@@H]2CC[C@@H](C)[C@@](O)(O2)C(=O)C(=O)N2CCCC[C@H]2C(=O)O[C@H]([C@H](C)C[C@@H]2CC[C@H](n3cnnn3)[C@H](OC)C2)CC(=O)[C@H](C)/C=C(\C)[C@@H](O)[C@@H](OC)C(=O)[C@H](C)C[C@H](C)/C=C/C=C/C=C/1C [zotarolimus]
Outline: as §1

idasanutlin = compound: COc1cc(C(=O)O)ccc1NC(=O)[C@@H]1N[C@@H](CC(C)(C)C)[C@](C#N)(c2ccc(Cl)cc2F)[C@H]1c1cccc(Cl)c1F [idasanutlin]
Outline: as §1

alisertib = compound: COc1cc(Nc2ncc3c(n2)-c2ccc(Cl)cc2C(c2c(F)cccc2OC)=NC3)ccc1C(=O)O [alisertib]
Outline: as §1

[2] = compound: COc1cc2nc(-c3cc(F)ccc3O)nc(N[C@@H]3CNC[C@H]3C(C)(C)O)c2cc1OC
Outline: as §1

gefitinib = compound: COc1cc2ncnc(Nc3ccc(F)c(Cl)c3)c2cc1OCCCN1CCOCC1 [gefitinib]
Outline: as §1

[3] = compound: COc1cccc2cc(-c3nc([C@H]4CC[C@H](C(=O)O)CC4)n4ncnc(N)c34)[nH]c12
Outline: as §1

lapatinib = compound: CS(=O)(=O)CCNCc1ccc(-c2ccc3ncnc(Nc4ccc(OCc5cccc(F)c5)c(Cl)c4)c3c2)o1 [lapatinib]
Outline: as §1

pictilisib = compound: CS(=O)(=O)N1CCN(Cc2cc3nc(-c4cccc5[nH]ncc45)nc(N4CCOCC4)c3s2)CC1 [pictilisib]
Outline: as §1

[4] = compound: CS(=O)(=O)c1ccc(-c2cnc(N)c(C(=O)Nc3ccccc3)n2)cc1
Outline: as §1

crizotinib = compound: C[C@@H](Oc1cc(-c2cnn(C3CCNCC3)c2)cnc1N)c1c(Cl)ccc(F)c1Cl [crizotinib]
Outline: as §1

[5] = compound: C[C@@H]1COCCN1C2=NC(=NC(=C2)C3(CC3)S(=O)(=O)C)C4=C5C=CNC5=CC=C4
Outline: as §1

[6] = compound: C[C@H](C1=CC=C(C=C1)C(=O)NC2=C3C=CNC3=NC=C2)N
Outline: as §1

duvelisib = compound: C[C@H](Nc1ncnc2nc[nH]c12)c1cc2cccc(Cl)c2c(=O)n1-c1ccccc1 [duvelisib]
Outline: as §1

gandotinib = compound: Cc1cc(Nc2cc(CN3CCOCC3)c3nc(C)c(Cc4ccc(Cl)cc4F)n3n2)n[nH]1 [gandotinib]
Outline: as §1

tozasertib = compound: Cc1cc(Nc2cc(N3CCN(C)CC3)nc(Sc3ccc(NC(=O)C4CC4)cc3)n2)n[nH]1 [tozasertib]
Outline: as §1

[7] = compound: Cc1cc(SCc2sc(-c3ccc(C(F)(F)F)cc3)nc2C)ccc1OCC(=O)O
Outline: as §1

doramapimod = compound: Cc1ccc(-n2nc(C(C)(C)C)cc2NC(=O)Nc2ccc(OCCN3CCOCC3)c3ccccc23)cc1 [doramapimod]
Outline: as §1

ispinesib = compound: Cc1ccc(C(=O)N(CCCN)[C@@H](c2nc3cc(Cl)ccc3c(=O)n2Cc2ccccc2)C(C)C)cc1 [ispinesib]
Outline: as §1

Chain of UniProt Q6VY07 (Q6VY07 whole entry, looked up): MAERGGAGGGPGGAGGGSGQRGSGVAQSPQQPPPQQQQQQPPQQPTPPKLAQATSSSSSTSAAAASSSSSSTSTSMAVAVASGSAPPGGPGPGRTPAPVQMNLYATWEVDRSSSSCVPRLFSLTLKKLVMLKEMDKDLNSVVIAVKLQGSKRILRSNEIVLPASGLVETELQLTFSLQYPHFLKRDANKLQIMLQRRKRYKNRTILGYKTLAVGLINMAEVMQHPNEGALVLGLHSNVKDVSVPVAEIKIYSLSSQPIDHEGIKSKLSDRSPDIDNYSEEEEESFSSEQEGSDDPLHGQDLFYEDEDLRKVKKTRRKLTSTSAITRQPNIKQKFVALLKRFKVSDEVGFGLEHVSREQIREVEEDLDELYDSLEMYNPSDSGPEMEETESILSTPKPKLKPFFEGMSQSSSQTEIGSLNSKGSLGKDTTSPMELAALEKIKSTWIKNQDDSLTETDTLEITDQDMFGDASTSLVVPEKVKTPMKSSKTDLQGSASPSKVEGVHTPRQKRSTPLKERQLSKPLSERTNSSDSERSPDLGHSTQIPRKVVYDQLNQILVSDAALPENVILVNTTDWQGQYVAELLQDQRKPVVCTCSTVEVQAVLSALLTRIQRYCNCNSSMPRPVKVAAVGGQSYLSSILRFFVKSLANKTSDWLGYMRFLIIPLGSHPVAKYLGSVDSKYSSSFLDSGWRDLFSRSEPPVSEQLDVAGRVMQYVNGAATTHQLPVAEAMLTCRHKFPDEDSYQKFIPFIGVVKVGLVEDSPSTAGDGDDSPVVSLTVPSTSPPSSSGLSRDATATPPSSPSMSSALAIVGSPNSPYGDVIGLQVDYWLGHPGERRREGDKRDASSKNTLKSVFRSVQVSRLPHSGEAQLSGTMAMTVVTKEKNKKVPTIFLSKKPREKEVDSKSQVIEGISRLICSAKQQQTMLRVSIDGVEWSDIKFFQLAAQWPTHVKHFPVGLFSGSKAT
Chain of UniProt Q9BV86 (Q9BV86 whole entry, looked up): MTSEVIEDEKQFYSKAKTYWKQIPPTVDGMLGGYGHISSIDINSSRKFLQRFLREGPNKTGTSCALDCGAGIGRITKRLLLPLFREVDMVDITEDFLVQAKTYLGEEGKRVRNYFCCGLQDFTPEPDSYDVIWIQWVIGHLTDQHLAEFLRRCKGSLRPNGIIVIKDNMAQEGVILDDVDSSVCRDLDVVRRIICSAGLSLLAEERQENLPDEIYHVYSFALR
Chain of UniProt Q9BUB5 (Q9BUB5 whole entry, looked up): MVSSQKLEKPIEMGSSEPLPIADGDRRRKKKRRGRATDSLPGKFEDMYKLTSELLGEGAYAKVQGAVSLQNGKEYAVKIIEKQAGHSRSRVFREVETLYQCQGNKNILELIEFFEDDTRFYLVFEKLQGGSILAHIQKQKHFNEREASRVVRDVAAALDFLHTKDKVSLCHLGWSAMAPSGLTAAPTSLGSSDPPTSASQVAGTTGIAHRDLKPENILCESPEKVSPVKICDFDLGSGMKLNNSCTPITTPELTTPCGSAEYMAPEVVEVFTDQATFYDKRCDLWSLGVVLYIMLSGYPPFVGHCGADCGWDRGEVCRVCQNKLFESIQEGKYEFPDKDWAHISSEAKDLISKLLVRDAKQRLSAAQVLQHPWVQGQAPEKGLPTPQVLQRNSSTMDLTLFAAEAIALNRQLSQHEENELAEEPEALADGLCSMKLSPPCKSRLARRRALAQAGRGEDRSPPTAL
Chain of UniProt Q330K2 (Q330K2 whole entry, looked up): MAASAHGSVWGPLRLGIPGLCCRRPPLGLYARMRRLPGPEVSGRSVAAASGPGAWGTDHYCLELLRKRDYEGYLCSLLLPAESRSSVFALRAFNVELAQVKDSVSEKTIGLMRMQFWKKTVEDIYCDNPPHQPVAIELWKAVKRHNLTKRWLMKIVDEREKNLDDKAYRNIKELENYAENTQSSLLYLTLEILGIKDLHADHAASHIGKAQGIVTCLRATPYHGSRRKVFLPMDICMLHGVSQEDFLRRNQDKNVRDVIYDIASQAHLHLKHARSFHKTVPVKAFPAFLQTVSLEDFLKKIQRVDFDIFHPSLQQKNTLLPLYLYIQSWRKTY
Chain of UniProt Q96T76 (Q96T76 whole entry, looked up): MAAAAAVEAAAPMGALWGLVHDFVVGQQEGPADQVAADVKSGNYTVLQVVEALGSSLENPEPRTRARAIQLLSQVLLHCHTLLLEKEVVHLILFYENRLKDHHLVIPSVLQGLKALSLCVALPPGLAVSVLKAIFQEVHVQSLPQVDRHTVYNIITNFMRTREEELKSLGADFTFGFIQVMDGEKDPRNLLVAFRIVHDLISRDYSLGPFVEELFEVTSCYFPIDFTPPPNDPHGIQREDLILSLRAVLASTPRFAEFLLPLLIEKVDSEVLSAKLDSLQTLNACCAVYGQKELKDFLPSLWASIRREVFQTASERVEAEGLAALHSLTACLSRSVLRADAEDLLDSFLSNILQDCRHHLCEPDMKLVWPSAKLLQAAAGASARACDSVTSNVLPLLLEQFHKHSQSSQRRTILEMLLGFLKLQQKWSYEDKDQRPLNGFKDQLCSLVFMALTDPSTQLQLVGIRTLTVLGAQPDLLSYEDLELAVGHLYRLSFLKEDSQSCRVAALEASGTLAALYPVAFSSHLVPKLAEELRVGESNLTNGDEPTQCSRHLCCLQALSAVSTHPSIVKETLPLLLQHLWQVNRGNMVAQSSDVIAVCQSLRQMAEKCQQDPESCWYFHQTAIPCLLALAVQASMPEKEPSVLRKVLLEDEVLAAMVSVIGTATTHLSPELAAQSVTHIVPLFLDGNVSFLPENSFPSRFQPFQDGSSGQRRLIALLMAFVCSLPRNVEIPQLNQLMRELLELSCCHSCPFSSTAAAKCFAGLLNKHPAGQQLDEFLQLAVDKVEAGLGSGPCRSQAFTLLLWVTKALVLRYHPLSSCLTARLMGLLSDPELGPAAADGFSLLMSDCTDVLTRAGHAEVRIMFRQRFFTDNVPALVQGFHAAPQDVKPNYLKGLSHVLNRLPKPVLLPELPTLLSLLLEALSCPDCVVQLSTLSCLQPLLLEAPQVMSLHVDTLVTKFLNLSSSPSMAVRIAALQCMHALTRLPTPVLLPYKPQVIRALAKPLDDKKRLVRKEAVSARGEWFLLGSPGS
Chain of UniProt P52948 (P52948 whole entry, looked up): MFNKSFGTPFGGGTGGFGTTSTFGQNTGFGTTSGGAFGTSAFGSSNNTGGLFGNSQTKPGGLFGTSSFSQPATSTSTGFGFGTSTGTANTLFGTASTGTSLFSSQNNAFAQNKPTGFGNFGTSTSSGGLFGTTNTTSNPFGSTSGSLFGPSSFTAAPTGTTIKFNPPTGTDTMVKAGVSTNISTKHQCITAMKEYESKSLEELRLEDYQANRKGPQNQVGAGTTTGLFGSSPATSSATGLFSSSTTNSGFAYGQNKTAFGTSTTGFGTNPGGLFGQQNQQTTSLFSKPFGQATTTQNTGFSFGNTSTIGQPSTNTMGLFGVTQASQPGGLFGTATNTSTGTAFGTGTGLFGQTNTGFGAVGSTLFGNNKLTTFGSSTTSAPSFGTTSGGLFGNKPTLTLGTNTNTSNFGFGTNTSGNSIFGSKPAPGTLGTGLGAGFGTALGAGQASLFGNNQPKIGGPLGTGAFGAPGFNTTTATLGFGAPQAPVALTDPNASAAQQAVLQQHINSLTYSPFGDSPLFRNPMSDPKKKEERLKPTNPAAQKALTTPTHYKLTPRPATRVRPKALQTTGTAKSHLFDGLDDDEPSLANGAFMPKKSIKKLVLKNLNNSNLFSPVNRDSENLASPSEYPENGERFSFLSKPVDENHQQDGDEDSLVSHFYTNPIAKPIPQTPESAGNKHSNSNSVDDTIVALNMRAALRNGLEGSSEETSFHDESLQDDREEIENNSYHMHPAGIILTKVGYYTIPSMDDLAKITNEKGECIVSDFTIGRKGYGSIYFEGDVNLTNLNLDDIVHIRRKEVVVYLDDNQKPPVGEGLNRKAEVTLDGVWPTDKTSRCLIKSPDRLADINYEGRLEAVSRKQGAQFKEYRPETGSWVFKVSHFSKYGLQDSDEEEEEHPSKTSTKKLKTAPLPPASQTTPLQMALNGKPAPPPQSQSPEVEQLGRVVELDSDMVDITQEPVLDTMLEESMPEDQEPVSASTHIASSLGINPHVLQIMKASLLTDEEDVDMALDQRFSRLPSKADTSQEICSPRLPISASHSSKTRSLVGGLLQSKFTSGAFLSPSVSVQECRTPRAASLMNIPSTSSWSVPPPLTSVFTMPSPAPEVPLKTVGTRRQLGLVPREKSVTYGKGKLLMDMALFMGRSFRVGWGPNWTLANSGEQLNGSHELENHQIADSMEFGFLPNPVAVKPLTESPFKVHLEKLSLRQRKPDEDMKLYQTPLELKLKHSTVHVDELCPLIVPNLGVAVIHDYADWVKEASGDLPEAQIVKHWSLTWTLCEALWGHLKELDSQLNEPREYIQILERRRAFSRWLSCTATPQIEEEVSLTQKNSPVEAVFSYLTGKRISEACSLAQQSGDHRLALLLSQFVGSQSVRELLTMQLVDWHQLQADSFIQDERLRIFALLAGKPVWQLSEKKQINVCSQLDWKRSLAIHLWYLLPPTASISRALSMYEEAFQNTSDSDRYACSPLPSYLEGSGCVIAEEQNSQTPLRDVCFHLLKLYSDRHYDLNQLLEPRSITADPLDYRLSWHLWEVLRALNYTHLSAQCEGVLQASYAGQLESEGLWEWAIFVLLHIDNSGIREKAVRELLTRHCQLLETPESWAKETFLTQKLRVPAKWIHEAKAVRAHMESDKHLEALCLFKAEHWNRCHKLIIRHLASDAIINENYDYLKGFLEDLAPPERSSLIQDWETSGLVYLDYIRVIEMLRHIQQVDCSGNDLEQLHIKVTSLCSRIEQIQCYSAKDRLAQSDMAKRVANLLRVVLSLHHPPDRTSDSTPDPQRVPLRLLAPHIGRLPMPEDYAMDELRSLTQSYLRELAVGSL

Target | log2 fold change [1] | log2 fold change (filanesib) | log2 fold change (zotarolimus) | log2 fold change (idasanutlin) | log2 fold change (alisertib) | log2 fold change [2] | log2 fold change (gefitinib) | log2 fold change [3] | log2 fold change (lapatinib) | log2 fold change (pictilisib) | log2 fold change [4] | log2 fold change (crizotinib) | log2 fold change [5] | log2 fold change [6] | log2 fold change (duvelisib) | log2 fold change (gandotinib) | log2 fold change (tozasertib) | log2 fold change [7] | log2 fold change (doramapimod) | log2 fold change (ispinesib)
NDUFAF6 (UniProt Q330K2) | 0.183 | -0.177 | -0.006 | 0.03 | -0.199 | -0.165 | -0.018 | 0.061 | -0.007 | 0 | -0.052 | -0.197 | 0.182 | -0.025 | 0.144 | -0.167 | -0.051 | 0.027 | -0.065 | -0.273
MMS19 isoform 8 (UniProt Q96T76) | -0.094 | -0.036 | 0.037 | -0.014 | -0.019 | 0.06 | 0.026 | 0.019 | -0.021 | -0.008 | 0.002 | -0.156 | 0.023 | 0.053 | 0.044 | -0.129 | 0.051 | 0.103 | 0.033 | -0.035
NTMT1 (UniProt Q9BV86) | -0.455 (active) | -0.055 | 0.091 | -0.121 | -0.043 | 0.085 | 0.062 | -0.027 | -0.001 | 0.092 | 0.128 | 0.039 | 0.074 | -0.029 | 0.054 | 0.093 | 0.067 | 0.021 | 0.071 | 0.02
NUP98 (UniProt P52948) | -0.003 | 0.045 | 0.009 | 0.061 | 0.007 | 0.047 | 0.026 | -0.057 | 0.02 | 0.027 | 0.031 | -0.02 | 0.007 | -0.009 | 0.007 | -0.044 | 0.04 | 0.1 | 0.022 | 0.001
MKNK1 (UniProt Q9BUB5) | 0.021 | -0.108 | -0.022 | -0.075 | 0.008 | -0.021 | 0.525 (active) | -0.073 | 0.015 | -0.058 | 0.038 | -0.082 | -0.039 | 0.31 (active) | 0.031 | 0.038 | 0.085 | 0.057 | 0.054 | -0.03
MRPS17 (UniProt Q9Y2R5) | -0.089 | 0.038 | 0.047 | -0.254 | -0.043 | -0.025 | 0.039 | -0.016 | 0.113 | 0.035 | 0.038 | 0.034 | 0.097 | 0.076 | 0.012 | -0.06 | -0.019 | 0.166 | 0.033 | -0.345 (active)
PACS1 (UniProt Q6VY07) | 0.105 | 0.047 | 0.008 | -0.005 | 0.006 | 0.054 | 0.043 | 0.002 | 0.013 | 0.021 | 0.013 | -0.053 | 0.051 | -0.015 | 0.033 | -0.018 | 0 | -0.014 | 0.06 | 0.042
OXA1L (UniProt Q15070) | -0.023 | -0.123 | 0.009 | -0.029 | 0.003 | -0.186 | -0.004 | 0.053 | 0.013 | 0.058 | -0.042 | -0.064 | 0.004 | -0.018 | 0.021 | 0.012 | 0.005 | 0.018 | -0.01 | -0.1
